Measurements from PubChem BioAssay AID624342 (National Center for Advancing Translational Sciences (NCATS), 2012).
Active and inactive are the calls of the source. Calls follow the shape of the full dose curve.

assay: qHTS for Inducers of the Endoplasmic Reticulum Stress Response (ERSR) in Human Glioma: Hit Validation; settings: U87-MG GRP78 promoter luciferase reporter, 16 h
Source text: Primary protein unfolding takes place for many diseases, including diabetes and hypoxia, , and triggers a reaction in the cells called ER stress response (ERSR). ). ERSR is designed as a repair mechanism, but ultimately leads to cell death via apoptosis if conditions triggering protein unfolding persist (1). The molecular clue to ERSR activation is the enhancement of the expression of key molecular chaperones, including the glucose regulated protein (GRP) 78. GRP78 is the main sensor for protein folding and the main actuator of the ERSR. In a collaboration between the Southern Research Institute and the NIH Chemical Genomics Center, a cell based screen was developed that reliably uses GRP78 as a sensor to identify small molecules as inducers of ERSR. In resting conditions, GRP78 binds proteins and acts as a natural repressor. Once unfolded proteins are present in the ER, GRP78 releases some of the repressors and binds to the unfolded proteins. The release of the repressors executes the ERSR program. Using a human glioma cell line in a miniaturized, luminescent format, a high-throughput screen was developed to identify actuators of the ERSR. In this assay, the hits identified from primary screen are re-run using the same protocol. NIH Chemical Genomics Center [NCGC] NIH Molecular Libraries Probe Centers Network [MLPCN] MLPCN Grant: DA031669 Assay Submitter (PI): Maurizio Grimaldi, Southern Research Institute (1) Soboloff, J. and S. A. Berger (2002). "Sustained ER Ca2+ depletion suppresses protein synthesis and induces activation-enhanced cell death in mast cells." J Biol Chem 277(16): 13812-20.
Stable transfected human glioma cell line, U87-MG, are dispensed at density 1000 cells/well into Greiner white solid bottom 1536-well assay plates. […] The assay plates will be incubated for 16 hours and developed by adding appropriate quantities of the Promega Bright Glo reagent. The plates will be incubated at room temperature for 10 minutes prior to being transferred into a ViewLux high-throughput CCD imager (PerkinElmer), wherein end-point measurements of luminescence are acquired.

SMILES | Potency
Cc1ccc(-c2cc(NC(=O)C(C)Oc3ccc(C)c(C)c3)on2)cc1 (stereo not drawn) | 30 µM (active)
CC(C)Cc1nn2c(=O)cc(COC(=O)CNC(=O)c3ccc(C(C)(C)C)cc3)nc2s1 | 30 µM (active)
CC(=O)N1CCOc2cc(S(=O)(=O)Nc3c(C)cccc3C(C)C)c(Cl)cc21 | 30 µM (active)
